Data taken from the supplement of paper PMC10646978.
± gives the standard deviation.

Each compound was assayed on RAW-Dual (murine macrophage reporter line) (assay: NF-kB reporter (SEAP) activity fold change vs agonist alone; higher = enhanced NF-kB activity). Details: modulator concentration 10 µM; agonist: CpG ODN 1826 0.5 ug/mL.
Method in brief: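 RAW-Dual murine macrophage reporter cells were plated at 50 000 per well in 384-well plates, pin-transferred compound to 10 μM final, and pre-incubated for 1 hour at 37 °C before a PRR agonist was added and the cells incubated overnight. NF-κB activity was read from supernatant SEAP with QUANTI-Blue at 620 nm absorbance, and IRF activity from Lucia luciferase with QUANTI-Luc by luminescence. Each signal was expressed as fold change by dividing by the mean agonist-only control on the same plate. Two replicate plates were averaged, with errors obtained by propagation.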

SMILES | NF-kB reporter
Cc1nc2sccn2c(=O)c1CCN1CCC(=C(c2ccc(F)cc2)c2ccc(F)cc2)CC1 | 0.91 ± 0.1
Cn1cnc([N+](=O)[O-])c1Sc1ncnc2nc[nH]c12 | 1.1 ± 0.2
CNC(=O)c1ccc2cc(C3(O)CCn4cncc43)ccc2c1 (stereo not given) | 0.99 ± 0.15
CCOC(=O)CN1CCOCCOCCN(CC(=O)OCC)CCOCCOCC1 | 0.937 ± 0.078
CCN(CC)CCNC(=O)c1c(C)[nH]c(/C=C2\C(=O)Nc3ccc(F)cc32)c1C.O=C(O)C[C@H](O)C(=O)O | 0.186 ± 0.011
Cc1cc(C)n(CC2CCN(Cc3ccc(Br)cc3)CC2)n1 | 0.933 ± 0.049
O=C(NC(=S)Nc1ccc2[nH]c(=O)[nH]c2c1)c1ccc(F)cc1 | 0.943 ± 0.095
C=C1CCC(NS(=O)(=O)c2ccc(-c3coc(C)n3)cc2)CC1 | 1.04 ± 0.056
CC(=O)N1CCN(C(=O)Cn2cnc(-c3ccc(C)cc3)cc2=O)CC1 | 0.929 ± 0.095
Cc1[nH]c(=O)c(C#N)cc1-c1ccncc1 | 1.34 ± 0.19
O=C(NCCOc1cccc2ccccc12)Nc1cc(F)c(F)cc1Cl | 0.945 ± 0.11
Cc1cc(C)n(CCCN2C(=O)c3cccc4cccc(c34)C2=O)n1 | 0.926 ± 0.084
CC(C)(C)C(O)/C=C/c1ccc2c(c1)OCO2 (stereo not given) | 1.19 ± 0.066
CN(C)c1ccc(O)c2c1C[C@H]1C[C@H]3[C@H](N(C)C)C(O)=C(C(N)=O)C(=O)[C@@]3(O)C(O)=C1C2=O.Cl | 0.96 ± 0.072
CN(C)c1ccc(C=C2C(=O)C(=O)c3ccccc32)cc1Br | 0.989 ± 0.098
Cc1cccc(C)c1NC(=O)CC(C)c1ccccc1 (stereo not given) | 0.982 ± 0.31
Cc1cc(CCNC(=O)c2cc3ccccc3s2)nn1C | 1.2 ± 0.12
CCSc1nc(-c2cccs2)cc(C(F)(F)F)c1C#N | 0.77 ± 0.078
CCN(CC)c1ccc(C=C(C#N)c2n[nH]c(N)c2C#N)c(OC)c1 | 1.43 ± 0.16
Cc1ncsc1C(=O)NC1CCC(F)(F)CC1 | 1.06 ± 0.068

SMILES | NF-kB reporter
Nc1ccccc1NC(=O)c1ccc(CNC(=O)OCc2cccnc2)cc1 | 2.23 ± 0.17
COc1cc(=O)n(C)cc1C(=O)Nc1cccnc1 | 1.06 ± 0.065
CC1=C(C(=O)N2CCOCC2)C(c2cccs2)NC(=O)N1 (stereo not given) | 1.12 ± 0.18
CCCCNc1ccc(C(=O)OCCN(C)C)cc1.Cl | 0.906 ± 0.12
CC(O)(CNC(=O)NCc1ccc(F)cc1)c1ccc(-c2ccccc2)cc1 (stereo not given) | 0.998 ± 0.053
O=C(Nc1ccc(S(=O)(=O)Nc2nccs2)cc1)c1c(F)cccc1F | 0.984 ± 0.1
Cc1ccc(Cn2c(N)nc3ccccc32)cc1 | 0.363 ± 0.067
Cc1ccc(Sc2c(C)nn(-c3ccccc3)c2OC(=O)C(C)(C)C)cc1 | 0.74 ± 0.07
Oc1c(Cl)cc(Cl)cc1C=Nc1cc(Cl)cc(Cl)c1 | 0.734 ± 0.14
CC(=O)Nc1ccc(O)cc1 [Prestw-868] | 0.876 ± 0.28
Cc1onc(-c2ccccc2)c1-c1ccc(S(N)(=O)=O)cc1 | 1.64 ± 0.26
Ic1cccc(Cn2nnc(-c3ccccc3)n2)c1 | 0.76 ± 0.06
COC(=O)C1C(=O)CC(C)(O)C(C(=O)OC)C1c1ccc2c(c1)OCO2 (stereo not given) | 1.03 ± 0.088
CCCCSc1nnc2c(n1)OC(c1cccc(C)n1)Nc1ccc(Br)cc1-2 (stereo not given) | 0.922 ± 0.073
CC(=O)Oc1cc2c(s1)CCN(C(C(=O)C1CC1)c1ccccc1F)C2.Cl (stereo not given) | 0.767 ± 0.1
CCN(CC)c1ccc(NC(=O)C(C)(C)C)cc1 | 0.969 ± 0.075
COC(=O)c1cc(Br)ccc1NC(=O)c1ccccc1 | 1.07 ± 0.17
CCCCc1oc2ccc(NS(C)(=O)=O)cc2c1C(=O)c1ccc(OCCCN(CCCC)CCCC)cc1.Cl | 0.403 ± 0.048
CCC1OC(=O)C(C)C(OC2CC(C)(OC)C(O)C(C)O2)C(C)C(OC2OC(C)CC(N(C)C)C2O)C(C)(O)CC(C)CN(C)C(C)C(O)C1(C)O (stereo not given) | 0.593 ± 0.046
O=C1OCCN1C1CCN(C(=O)C2(c3ccc(F)cc3)CC2)C1 (stereo not given) | 0.862 ± 0.094

Same assay, conditions: modulator concentration 10 µM; agonist: LPS 0.1 ug/mL

SMILES | NF-kB reporter
Cc1nc2sccn2c(=O)c1CCN1CCC(=C(c2ccc(F)cc2)c2ccc(F)cc2)CC1 | 1 ± 0.061
Cn1cnc([N+](=O)[O-])c1Sc1ncnc2nc[nH]c12 | 0.844 ± 0.23
CNC(=O)c1ccc2cc(C3(O)CCn4cncc43)ccc2c1 (stereo not given) | 0.866 ± 0.28
CCOC(=O)CN1CCOCCOCCN(CC(=O)OCC)CCOCCOCC1 | 0.971 ± 0.061
CCN(CC)CCNC(=O)c1c(C)[nH]c(/C=C2\C(=O)Nc3ccc(F)cc32)c1C.O=C(O)C[C@H](O)C(=O)O | 0.791 ± 0.11
Cc1cc(C)n(CC2CCN(Cc3ccc(Br)cc3)CC2)n1 | 0.745 ± 0.063
O=C(NC(=S)Nc1ccc2[nH]c(=O)[nH]c2c1)c1ccc(F)cc1 | 1.03 ± 0.066
C=C1CCC(NS(=O)(=O)c2ccc(-c3coc(C)n3)cc2)CC1 | 1.15 ± 0.091
CC(=O)N1CCN(C(=O)Cn2cnc(-c3ccc(C)cc3)cc2=O)CC1 | 1.01 ± 0.1
Cc1[nH]c(=O)c(C#N)cc1-c1ccncc1 | 1.26 ± 0.28
O=C(NCCOc1cccc2ccccc12)Nc1cc(F)c(F)cc1Cl | 1.06 ± 0.14
Cc1cc(C)n(CCCN2C(=O)c3cccc4cccc(c34)C2=O)n1 | 1.04 ± 0.083
CC(C)(C)C(O)/C=C/c1ccc2c(c1)OCO2 (stereo not given) | 1.26 ± 0.11
CN(C)c1ccc(O)c2c1C[C@H]1C[C@H]3[C@H](N(C)C)C(O)=C(C(N)=O)C(=O)[C@@]3(O)C(O)=C1C2=O.Cl | 0.927 ± 0.052
CN(C)c1ccc(C=C2C(=O)C(=O)c3ccccc32)cc1Br | 0.947 ± 0.15
Cc1cccc(C)c1NC(=O)CC(C)c1ccccc1 (stereo not given) | 1.12 ± 0.16
Cc1cc(CCNC(=O)c2cc3ccccc3s2)nn1C | 1.07 ± 0.082
CCSc1nc(-c2cccs2)cc(C(F)(F)F)c1C#N | 1.05 ± 0.069
CCN(CC)c1ccc(C=C(C#N)c2n[nH]c(N)c2C#N)c(OC)c1 | 0.885 ± 0.095
Cc1ncsc1C(=O)NC1CCC(F)(F)CC1 | 1.1 ± 0.088

SMILES | NF-kB reporter
Nc1ccccc1NC(=O)c1ccc(CNC(=O)OCc2cccnc2)cc1 | 1.53 ± 0.14
COc1cc(=O)n(C)cc1C(=O)Nc1cccnc1 | 0.817 ± 0.13
CC1=C(C(=O)N2CCOCC2)C(c2cccs2)NC(=O)N1 (stereo not given) | 0.973 ± 0.1
CCCCNc1ccc(C(=O)OCCN(C)C)cc1.Cl | 0.983 ± 0.31
CC(O)(CNC(=O)NCc1ccc(F)cc1)c1ccc(-c2ccccc2)cc1 (stereo not given) | 1.14 ± 0.12
O=C(Nc1ccc(S(=O)(=O)Nc2nccs2)cc1)c1c(F)cccc1F | 1.02 ± 0.058
Cc1ccc(Cn2c(N)nc3ccccc32)cc1 | 1.21 ± 0.12
Cc1ccc(Sc2c(C)nn(-c3ccccc3)c2OC(=O)C(C)(C)C)cc1 | 0.87 ± 0.075
Oc1c(Cl)cc(Cl)cc1C=Nc1cc(Cl)cc(Cl)c1 | 0.915 ± 0.076
CC(=O)Nc1ccc(O)cc1 [Prestw-868] | 1.04 ± 0.081
Cc1onc(-c2ccccc2)c1-c1ccc(S(N)(=O)=O)cc1 | 1.08 ± 0.4
Ic1cccc(Cn2nnc(-c3ccccc3)n2)c1 | 0.98 ± 0.048
COC(=O)C1C(=O)CC(C)(O)C(C(=O)OC)C1c1ccc2c(c1)OCO2 (stereo not given) | 1.08 ± 0.081
CCCCSc1nnc2c(n1)OC(c1cccc(C)n1)Nc1ccc(Br)cc1-2 (stereo not given) | 1.05 ± 0.07
CC(=O)Oc1cc2c(s1)CCN(C(C(=O)C1CC1)c1ccccc1F)C2.Cl (stereo not given) | 0.727 ± 0.11
CCN(CC)c1ccc(NC(=O)C(C)(C)C)cc1 | 1.02 ± 0.075
COC(=O)c1cc(Br)ccc1NC(=O)c1ccccc1 | 1.02 ± 0.17
CCCCc1oc2ccc(NS(C)(=O)=O)cc2c1C(=O)c1ccc(OCCCN(CCCC)CCCC)cc1.Cl | 0.998 ± 0.099
CCC1OC(=O)C(C)C(OC2CC(C)(OC)C(O)C(C)O2)C(C)C(OC2OC(C)CC(N(C)C)C2O)C(C)(O)CC(C)CN(C)C(C)C(O)C1(C)O (stereo not given) | 1.1 ± 0.07
O=C1OCCN1C1CCN(C(=O)C2(c3ccc(F)cc3)CC2)C1 (stereo not given) | 0.907 ± 0.16
